In publication PMC12820563, “FoxP3 forms a head-to-head dimer in vivo and stabilizes its multimerization on adjacent microsatellites”:
Over roughly 16,000 sequences, “rpm ratio (pull-down/input)” has its median near 0.94; the highest 2% begin near 1.7. The sample holds the highest values, similar sequences and a random draw of the others, so the mix is not that of the screen.

Target: T1, MBP-FoxP1dN (Mus musculus, UniProt P58462 326-579)
T1 sequence: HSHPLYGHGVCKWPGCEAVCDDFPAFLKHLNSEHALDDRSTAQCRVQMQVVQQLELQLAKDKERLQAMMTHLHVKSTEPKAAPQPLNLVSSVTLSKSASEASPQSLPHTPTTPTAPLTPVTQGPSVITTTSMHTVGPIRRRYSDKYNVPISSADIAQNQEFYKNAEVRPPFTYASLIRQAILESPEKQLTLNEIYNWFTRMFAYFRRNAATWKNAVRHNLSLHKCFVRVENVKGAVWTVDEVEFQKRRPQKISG
Experiment: PD-seq (MBP pull-down with sequencing); 20 mM Tris-HCl pH 7.5, 100 mM NaCl, 1.5 mM MgCl2, 0.4 uM protein, 0.1 uM dsDNA library, 30 min, room temperature, amylose pull-down; high values mean tight binding
Conditions: protein: recombinant; tags: His6-MBP; chain copies: 2; dsDNA, one strand shown
Summary of the method: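 The N-terminus-lacking fragment of mouse FoxP3 or FoxP1 carried a His6-MBP tag and was expressed in E. coli. At 0.4 µM it was incubated with 0.1 µM Klenow-filled degenerate double-stranded DNA library for 30 min at room temperature in Tris pH 7.5 buffer with NaCl and MgCl2, and complexes were caught on amylose resin, washed three times, released with proteinase K, PCR-barcoded and Illumina-sequenced. Binding is reads-per-million enrichment of pull-down over input with replicates pooled.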

Row | Sequence | binding signal
1 | GATGATTGTTCTCCCAGCTGATGAATTGTATTACTCGAGTAAACAAATTTTCCTAATCTTTCTGTTCAAGCGCCATCTAC | 1.24 RPM ratio (pull-down/input)
2 | GATGATTGTTCTCCCAGCTGATGAATTATGTTGATCGAGTAAACAAATTTTCCTAATCTTTCTGTTCAAGCGCCATCTAC | 2.81 RPM ratio (pull-down/input)
3 | GATGATTGTTCTCCCAGCTGATGAATTGTTATAATCGAGTAAACAAATTTTCCTAATCTTTCTGTTCAAGCGCCATCTAC | 1.59 RPM ratio (pull-down/input)
4 | GATGATTGTTCTCCCAGCTGATGAATTTTGAGAATCGAGTAAACAAATTTTCCTAATCTTTCTGTTCAAGCGCCATCTAC | 0.914 RPM ratio (pull-down/input)
5 | GATGATTGTTCTCCCAGCTGATGAATTGAGTATATCGAGTAAACAAATTTTCCTAATCTTTCTGTTCAAGCGCCATCTAC | 1.1 RPM ratio (pull-down/input)
6 | GATGATTGTTCTCCCAGCTGATGAATTACCGCGCTCGAGTAAACAAATTTTCCTAATCTTTCTGTTCAAGCGCCATCTAC | 0.948 RPM ratio (pull-down/input)
7 | GATGATTGTTCTCCCAGCTGATGAATTTTCTATTTCGAGTAAACAAATTTTCCTAATCTTTCTGTTCAAGCGCCATCTAC | 0.975 RPM ratio (pull-down/input)
8 | GATGATTGTTCTCCCAGCTGATGAATTTGCATCTTCGAGTAAACAAATTTTCCTAATCTTTCTGTTCAAGCGCCATCTAC | 1.89 RPM ratio (pull-down/input)
9 | GATGATTGTTCTCCCAGCTGATGAATTTGTTGGTTCGAGTAAACAAATTTTCCTAATCTTTCTGTTCAAGCGCCATCTAC | 2.02 RPM ratio (pull-down/input)
10 | GATGATTGTTCTCCCAGCTGATGAATTCAATTTGTCGAGTAAACAAATTTTCCTAATCTTTCTGTTCAAGCGCCATCTAC | 1.07 RPM ratio (pull-down/input)
11 | GATGATTGTTCTCCCAGCTGATGAATTTATTATTTCGAGTAAACAAATTTTCCTAATCTTTCTGTTCAAGCGCCATCTAC | 1.6 RPM ratio (pull-down/input)
12 | GATGATTGTTCTCCCAGCTGATGAATTGCAATTCTCGAGTAAACAAATTTTCCTAATCTTTCTGTTCAAGCGCCATCTAC | 1.38 RPM ratio (pull-down/input)
13 | GATGATTGTTCTCCCAGCTGATGAATTAGCAACTTCGAGTAAACAAATTTTCCTAATCTTTCTGTTCAAGCGCCATCTAC | 1.12 RPM ratio (pull-down/input)
14 | GATGATTGTTCTCCCAGCTGATGAATTCTTGTTTTCGAGTAAACAAATTTTCCTAATCTTTCTGTTCAAGCGCCATCTAC | 2.77 RPM ratio (pull-down/input)
15 | GATGATTGTTCTCCCAGCTGATGAATTTTTGAGATCGAGTAAACAAATTTTCCTAATCTTTCTGTTCAAGCGCCATCTAC | 0.928 RPM ratio (pull-down/input)
16 | GATGATTGTTCTCCCAGCTGATGAATTCGCTTGCTCGAGTAAACAAATTTTCCTAATCTTTCTGTTCAAGCGCCATCTAC | 0.817 RPM ratio (pull-down/input)

Row | Sequence | binding signal
17 | GATGATTGTTCTCCCAGCTGATGAATTGTCCACATCGAGTAAACAAATTTTCCTAATCTTTCTGTTCAAGCGCCATCTAC | 1.33 RPM ratio (pull-down/input)
18 | GATGATTGTTCTCCCAGCTGATGAATTGCCAGTCTCGAGTAAACAAATTTTCCTAATCTTTCTGTTCAAGCGCCATCTAC | 0.829 RPM ratio (pull-down/input)
19 | GATGATTGTTCTCCCAGCTGATGAATTTAGTAAATCGAGTAAACAAATTTTCCTAATCTTTCTGTTCAAGCGCCATCTAC | 1.58 RPM ratio (pull-down/input)
20 | GATGATTGTTCTCCCAGCTGATGAATTTGCGTTGTCGAGTAAACAAATTTTCCTAATCTTTCTGTTCAAGCGCCATCTAC | 1.29 RPM ratio (pull-down/input)
21 | GATGATTGTTCTCCCAGCTGATGAATTGTGCCTGTCGAGTAAACAAATTTTCCTAATCTTTCTGTTCAAGCGCCATCTAC | 0.964 RPM ratio (pull-down/input)
22 | GATGATTGTTCTCCCAGCTGATGAATTCGTTATTTCGAGTAAACAAATTTTCCTAATCTTTCTGTTCAAGCGCCATCTAC | 1.14 RPM ratio (pull-down/input)
23 | GATGATTGTTCTCCCAGCTGATGAATTGCAAAGCTCGAGTAAACAAATTTTCCTAATCTTTCTGTTCAAGCGCCATCTAC | 1.09 RPM ratio (pull-down/input)
24 | GATGATTGTTCTCCCAGCTGATGAATTTCTGTACTCGAGTAAACAAATTTTCCTAATCTTTCTGTTCAAGCGCCATCTAC | 0.909 RPM ratio (pull-down/input)
25 | GATGATTGTTCTCCCAGCTGATGAATTATGACCTTCGAGTAAACAAATTTTCCTAATCTTTCTGTTCAAGCGCCATCTAC | 0.925 RPM ratio (pull-down/input)
26 | GATGATTGTTCTCCCAGCTGATGAATTTTACTAATCGAGTAAACAAATTTTCCTAATCTTTCTGTTCAAGCGCCATCTAC | 1.14 RPM ratio (pull-down/input)
27 | GATGATTGTTCTCCCAGCTGATGAATTAGCTCGGTCGAGTAAACAAATTTTCCTAATCTTTCTGTTCAAGCGCCATCTAC | 0.829 RPM ratio (pull-down/input)
28 | GATGATTGTTCTCCCAGCTGATGAATTTGCTTTATCGAGTAAACAAATTTTCCTAATCTTTCTGTTCAAGCGCCATCTAC | 1.1 RPM ratio (pull-down/input)
29 | GATGATTGTTCTCCCAGCTGATGAATTGTGTTGTTCGAGTAAACAAATTTTCCTAATCTTTCTGTTCAAGCGCCATCTAC | 2.69 RPM ratio (pull-down/input)
30 | GATGATTGTTCTCCCAGCTGATGAATTGAATATATCGAGTAAACAAATTTTCCTAATCTTTCTGTTCAAGCGCCATCTAC | 1.04 RPM ratio (pull-down/input)
31 | GATGATTGTTCTCCCAGCTGATGAATTTGTAAGATCGAGTAAACAAATTTTCCTAATCTTTCTGTTCAAGCGCCATCTAC | 1.09 RPM ratio (pull-down/input)
32 | GATGATTGTTCTCCCAGCTGATGAATTACACAAATCGAGTAAACAAATTTTCCTAATCTTTCTGTTCAAGCGCCATCTAC | 1.77 RPM ratio (pull-down/input)
